Source: PubChem
HPGD inh: qHTS Assay for Inhibitors of HPGD (15-Hydroxyprostaglandin Dehydrogenase); Potency, µM, inactives show at the highest dose activity change, negative = inhibition, most hits filed as inhibitors; purified HPGD, NADH fluorescence kinetic, PGE2 substrate; actives 4.3% (n = 150,000); 15-hydroxyprostaglandin dehydrogenase [NAD(+)] (Homo sapiens), P15428; note: potency is the fitted concentration of half-maximal effect
Target sequence (P15428 whole entry, looked up): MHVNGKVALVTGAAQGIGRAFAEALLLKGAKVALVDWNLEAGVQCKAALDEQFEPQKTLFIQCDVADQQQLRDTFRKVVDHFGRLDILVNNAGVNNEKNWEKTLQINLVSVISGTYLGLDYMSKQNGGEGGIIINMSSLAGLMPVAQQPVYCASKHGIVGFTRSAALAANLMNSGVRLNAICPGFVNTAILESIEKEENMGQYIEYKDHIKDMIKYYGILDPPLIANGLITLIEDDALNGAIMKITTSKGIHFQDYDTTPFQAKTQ
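NADH formation kinetics: reaction with 30 uM PGE2 and 1 mM NAD+ (final), 20 nM enzyme, Tris-HCl pH 8 with Tween 20, after 15 min compound preincubation at room temperature. Fluorescence change, last versus first of five reads.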
PNC assembly inh: High Content Assay for Compounds that inhibit the Assembly of the Perinucleolar Compartment; PC3M PTB-GFP, PNC prevalence imaging, 16 h; hits give low values; activity change (PNC), negative = inhibition, % at 10 µM; actives 3.1% (n = 140,000); AID 2417, 2010;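 active = readout at or below -70, meaning at least 70% loss of cells showing the perinucleolar compartment, a nuclear body marking cancer cells; inconclusive = readout between -30 and a set limit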;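 note: plate controls were DMSO wells for no effect and camptothecin positive control wells for full effect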
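PC3M cells stably expressing PTB-GFP, 750–1000 cells/well, treated 16 h at 37 °C with compound (23 nl of library stock), in duplicate. After paraformaldehyde fixation and Hoechst stain, imaged at 20x; PNC prevalence scored by image analysis.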
ALDH1A1 inh: qHTS Assay for Inhibitors of Aldehyde Dehydrogenase 1 (ALDH1A1) | Purified ALDH1A1, NADH fluorescence, propionaldehyde substrate | Potency, µM (top dose mostly 75.3 µM), for the others: at the highest dose activity, negative = inhibition, hits mostly inhibitors | actives 7.3% (n = 220,000);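 note: potency is the fitted concentration of half-maximal effect; plate controls were no enzyme wells and a reference inhibitor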
* = called active by the depositor; [ ] = dose if it differs, or a comment. A selection: hits, their analogues and other compounds. The true share with any hit is near 11%. Unless noted, calls come from the whole dose curve; as a rule, active = well fitted inhibition curve with a large enough effect (not every such curve was filed as active); inconclusive = small, poorly fitted or top-dose-only effect, or another doubt; inactive = no such curve, though single readings can be large or run the other way. Unless noted, % is set by controls: 0 for no effect and ±100 for the full control effect.

Results for COCCn1c(SCc2nc3sc(C(=O)OC)c(C)c3c(=O)[nH]2)nc2ccccc21 ?
HPGD inh: -11%; PNC assembly inh: -29; ALDH1A1 inh: -12%

Results for COc1ccc(Oc2nnnn2-c2ccccc2)cc1 ?
HPGD inh: -7%; PNC assembly inh: inconclusive; ALDH1A1 inh: 7.9µM*

Results for O=C(Nc1nc(-c2ccccc2)cs1)c1cccc([N+](=O)[O-])c1 ?
HPGD inh: -19%; PNC assembly inh: 21; ALDH1A1 inh: inconclusive

How did COc1ccccc1C(=O)OCC(=O)NC(=O)NCc1ccccc1 do in these assays?
ALDH1A1 inh: 2%

Results for CCCCNC(=O)NS(=O)(=O)c1ccc(NS(=O)(=O)c2ccccc2)cc1 ?
HPGD inh: -9%; PNC assembly inh: inconclusive; ALDH1A1 inh: 2%

How did CC(C)(C)NC(=O)COC(=O)c1ccc(NC(=O)CC#N)cc1 do in these assays?
ALDH1A1 inh: 19%

Results for S=C(Nc1ccc(Cl)cc1Cl)NC1CCN(Cc2ccccc2)CC1 ?
HPGD inh: -4%; PNC assembly inh: 38; ALDH1A1 inh: 8.9µM*

Results for O=C1c2ccccc2C(=O)N1CC(O)CNc1ccc(Br)cc1 (stereo unspecified) ?
HPGD inh: -4%; PNC assembly inh: inconclusive; ALDH1A1 inh: inconclusive

How did CC(C)Cc1csc(NC(=O)c2ccc(Cl)cc2)c1C(=O)O do in these assays?
HPGD inh: 18µM*; PNC assembly inh: -9; ALDH1A1 inh: 25%

How did CCCCNC(=O)c1onc(CSc2ccccc2C)c1C(=O)O do in these assays?
HPGD inh: -17%; PNC assembly inh: 65; ALDH1A1 inh: 4%

What do the screens show for `Cc1nc2sc(C(c3ccccc3)N3CCN(c4ccccc4F)CC3)c(O)n2n1` (stereo unspecified)?
HPGD inh: -5%; PNC assembly inh: -11; ALDH1A1 inh: -7%

What do the screens show for `CCCCNC(=O)COC(=O)c1cc(Br)ccc1Cl`?
HPGD inh: inconclusive; PNC assembly inh: 0; ALDH1A1 inh: 7%

How did CCCC[C@H]1C[C@@H]1[C@@H]1N(C(C)=O)[C@H](c2cccc(OC)c2)CC12CC2 do in these assays?
HPGD inh: -10%; ALDH1A1 inh: -9%

What do the screens show for `CCO[C@H]1OC(C(=O)N2CCN(C)CC2)=C[C@@H](c2ccc(Br)cc2)[C@@H]1CCCO`?
ALDH1A1 inh: 7%

How did Cc1[nH]c2ccccc2c1-c1cc(-c2cc(-c3c(C)[nH]c4ccccc34)nc(N)n2)nc(N)n1 do in these assays?
HPGD inh: -4%; ALDH1A1 inh: 13%[13.5 µM]

Results for CC(C)N1CC=C2C(C#N)=C(N)C(C#N)(C#N)[C@H](c3ccoc3)[C@H]2C1 ?
HPGD inh: inconclusive; PNC assembly inh: 115; ALDH1A1 inh: inconclusive

What do the screens show for `Nc1c(-c2ccccc2Cl)cnn1-c1cccc([N+](=O)[O-])c1`?
HPGD inh: 14µM*; PNC assembly inh: -1; ALDH1A1 inh: -1%

How did COc1cccc(CC(NC(C)=O)C(=O)NC2CCN(S(=O)(=O)c3ccc4ccccc4c3)CC2)c1 (stereo unspecified) do in these assays?
HPGD inh: 3%; PNC assembly inh: 23; ALDH1A1 inh: -9%

How did COc1ccc(-c2nc3c(c4c2C[C@H](c2ccccc2)OC4)CN(C(=O)NCCc2c[nH]c4ccccc24)CC3)c(C)c1 do in these assays?
HPGD inh: -4%; ALDH1A1 inh: 0%[13.5 µM]

Results for COc1ccccc1NS(=O)(=O)c1ccc(O)c(NC(=S)NCC2CCCO2)c1 (stereo unspecified) ?
ALDH1A1 inh: 5.6µM*

How did COc1ccc(N2CC(NC(=O)NCCC(C)C)CC2=O)cc1 (stereo unspecified) do in these assays?
HPGD inh: 0%; PNC assembly inh: -18; ALDH1A1 inh: 5%

What do the screens show for `Cc1ccc(S(=O)(=O)N/N=C/c2c(C)nn(-c3ccccc3)c2C)cc1`?
HPGD inh: -17%; PNC assembly inh: 10; ALDH1A1 inh: inconclusive

What do the screens show for `O=C(COC(=O)c1ccccc1F)Nc1cccnc1Cl`?
ALDH1A1 inh: -1%

What do the screens show for `Cn1c(N)c(C(=O)COC(=O)c2ccc(S(=O)(=O)N3CCCCC3)cc2)c(=O)n(C)c1=O`?
ALDH1A1 inh: 1%

What do the screens show for `CSc1nc(N)c(C(=O)Nc2ccc([N+](=O)[O-])cc2)s1`?
ALDH1A1 inh: -7%

How did O=C1C2C3C=CC(C4CC34)C2C(=O)N1Cc1ccco1 (stereo unspecified) do in these assays?
HPGD inh: -1%; PNC assembly inh: 84; ALDH1A1 inh: 22µM*

What do the screens show for `CCOc1ccc(NC(=O)CSC(N)=O)cc1`?
HPGD inh: -16%; PNC assembly inh: 24; ALDH1A1 inh: 2µM*

Results for CCOc1ccc(OCC)c(NC(=O)CCn2cccc2)c1 ?
HPGD inh: -6%; PNC assembly inh: -18; ALDH1A1 inh: -10%

How did COC(=O)c1cccc(NS(=O)(=O)c2cccs2)c1C do in these assays?
HPGD inh: -7%; PNC assembly inh: 14; ALDH1A1 inh: inconclusive

Results for O=C(N/N=C/c1ccc(Br)cc1)c1ccccc1-n1cccc1 ?
HPGD inh: -14%; PNC assembly inh: -15; ALDH1A1 inh: 6%

How did CCOC(=O)c1c(NC(=S)Nc2ccccc2)sc2c1CCN(CCc1ccccc1)C2 do in these assays?
HPGD inh: -19%; PNC assembly inh: 6; ALDH1A1 inh: inconclusive

How did Cc1cccc(-c2nnc(SCC#N)n2C)c1 do in these assays?
ALDH1A1 inh: 15%

Results for O=C(CSc1ccc(F)cc1)Nc1ccccc1Br ?
ALDH1A1 inh: 2%

How did Fc1ccc(NC(=S)N2N=CCC2c2ccccc2)cc1 (stereo unspecified) do in these assays?
HPGD inh: -13%; PNC assembly inh: -15; ALDH1A1 inh: 7.1µM*

Results for O=C(N/N=C/c1cn(-c2ccccc2)nc1-c1cc2ccccc2o1)c1ccncc1 ?
HPGD inh: -28%; PNC assembly inh: 76; ALDH1A1 inh: 7%

How did CCOc1ccc(-n2c(C)nnc2SCC(=O)N(CC)CC)cc1 do in these assays?
HPGD inh: 0%; PNC assembly inh: 19; ALDH1A1 inh: 6%

Results for Cc1cccc(-c2nc(CSc3nc4c(c(=O)[nH]3)CCC4)c(C)o2)c1 ?
HPGD inh: 2.8µM*; PNC assembly inh: 56; ALDH1A1 inh: -2%

What do the screens show for `COc1ccc2c(=O)c3c(=O)n(-c4ccccc4)c(-c4ccc(C)cc4)nc3oc2c1`?
ALDH1A1 inh: 7%

How did Cc1ccc(S(=O)(=O)Oc2ccc(/C=C(/NC(=O)c3ccccc3)C(=O)Nc3ccccc3)cc2)cc1 do in these assays?
HPGD inh: inconclusive; PNC assembly inh: 27; ALDH1A1 inh: inconclusive

Results for Cc1ccc(CSc2nnc(-c3cccs3)n2C)cc1 ?
HPGD inh: -13%; PNC assembly inh: -100*; ALDH1A1 inh: 0%

Results for CC(C)n1c(Oc2ccc(F)cc2)nc2c1c(=O)n(C)c(=O)n2C ?
ALDH1A1 inh: 0%

What do the screens show for `Cc1nc(N)sc1-c1csc(N(C)c2ccc(O)cc2)n1`?
HPGD inh: 14µM*; PNC assembly inh: 9; ALDH1A1 inh: 14µM*
